We go through 8 compounds from the supplement of paper PMC4709259.

SMILES strings stand for the structures. Counter-ions that a name gives are not always drawn. ± gives the standard deviation.

For assay [1], the system named is Jurkat. In words: mean cell size (FSC-A) relative to DMSO control (fraction of control); higher = larger cells. The following applies: 48 h. The procedure, abridged:
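Jurkat cells seeded at 600 cells/µl were incubated 1 h, then exposed for 48h to the Enzo Screen-Well FDA Approved Drug Library v2.0 at 25µM in 0.9% (v/v) final DMSO. Drugs that cut counts below 20% of controls were diluted 10-fold and retested, down to 25nM. Cell count and mean cell size (forward scatter area) were read on an Accuri C6 flow cytometer, relative to solvent-only controls. Plates held 6-12 controls; values are means of 3 biological replicates.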

Assay [2] has as its system Jurkat. The experiment in a line: cell count relative to DMSO control (fraction of control); higher = more cells (less growth inhibition). The following applies: 48 h.

The compound `C[N+]1(C)[C@@H]2CC(OC(=O)[C@H](CO)c3ccccc3)C[C@H]1[C@@H]1O[C@@H]12` (stereo partly drawn) [Methscopolamine Bromide ((-)-Scopolamine Methyl Bromide)] (concentration: 25 µM) came in with a mean cell size in assay [1] of 1.05 ± 0.046. Further, the cell count in assay [2] is 0.683 ± 0.089.

In the case of `CN1C(=O)CN=C(c2ccccc2)c2cc(Cl)ccc21` [Diazepam] (concentration: 25 µM), the mean cell size in assay [1] is 0.911 ± 0.048. The compound also came in with a cell count in assay [2] of 0.925 ± 0.098.

`O=c1[nH]c2ccccc2n1C1CCN(CCCC(c2ccc(F)cc2)c2ccc(F)cc2)CC1` [Pimozide] (concentration: 2.5 µM) had a mean cell size in assay [1] of 1.08 ± 0.033. This compound also registered a cell count in assay [2] of 0.663 ± 0.14.

`NCC(CC(=O)O)c1ccc(Cl)cc1` (stereo unspecified) [Baclofen] (concentration: 25 µM): in assay [1], the mean cell size turned out to be 0.985 ± 0.044. Besides, the cell count in assay [2] stood at 0.555 ± 0.08.

As for `COc1ccc2c(c1)[C@]13CCCC[C@@H]1[C@H](C2)N(C)CC3` [Dextromethorphan] (concentration: 25 µM), in assay [1], the mean cell size was 0.936 ± 0.022. In assay [2], this compound displayed a cell count of 0.841 ± 0.024.

The compound `CN1[C@@H]2CC[C@H]1C[C@@H](OC(=O)C(CO)c1ccccc1)C2` (stereo partly specified) [Atropine Sulfate Monohydrate] (concentration: 25 µM) registered a mean cell size in assay [1] of 0.974 ± 0.017. This compound also registered a cell count in assay [2] of 0.677 ± 0.057.

As for `C=CCN1CC[C@]23c4c5ccc(O)c4O[C@H]2C(=O)CC[C@@]3(O)[C@H]1C5` [Naloxone·HCl] (concentration: 25 µM), the mean cell size in assay [1] came to 0.947 ± 0.018. In assay [2], this compound returned a cell count of 0.96 ± 0.071.

For `O=P1(N(CCCl)CCCl)NCCCO1` (stereo unspecified) [Cyclophosphamide (Free Base)] (concentration: 25 µM), the mean cell size in assay [1] came out at 1.01 ± 0.051. Moreover, the cell count in assay [2] was found to be 0.623 ± 0.15.
